This is an account of results in PubChem BioAssay (Tox21).

The structures appear in SMILES notation. Values without a mark were called inactive. Results filed as inconclusive are left out. Calls of active or inactive are those of the source. Unless noted, calls come from the whole dose curve; as a rule, active = well fitted curve in the direction sought with a large enough effect in the repeat runs; inconclusive = weak or mixed curves; inactive = no such curve, though single readings can be large; an effect the other way counts as inactive or inconclusive.

Assay [1] is described as follows: qHTS assay to identify small molecule antagonists of the estrogen related receptor (ERR) signaling pathway from Tox21 library - cell viability counter screen (AID 1224834). Note: nearly all actives have a fitted effect of over 30% in size. In outline:
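Viability readout (CellTiter-Fluor fluorescence, 30 min at 37 C) multiplexed with the ERR assay; cells treated 17.5 h at 37 C with compounds delivered in DMSO.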
A general note: Quantitative high-throughput screening tests each substance at several concentrations.

The target of assay [2] is Luciferin 4-monooxygenase (Photinus pyralis) (UniProt P08659). The experiment in a line: qHTS assay to identify small molecule inhibitors of firefly luciferase (AID 1224835). Note: nearly all actives have a fitted effect of over 25% in size. Note: potency is the fitted concentration of half-maximal effect. In outline: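 Biochemical qHTS: compounds run as interplate titrations against purified firefly enzyme, with D-luciferin and ATP each at its KM concentration. Light output recorded by CCD imaging.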
Chain of Luciferin 4-monooxygenase (Photinus pyralis) (P08659 whole entry, looked up): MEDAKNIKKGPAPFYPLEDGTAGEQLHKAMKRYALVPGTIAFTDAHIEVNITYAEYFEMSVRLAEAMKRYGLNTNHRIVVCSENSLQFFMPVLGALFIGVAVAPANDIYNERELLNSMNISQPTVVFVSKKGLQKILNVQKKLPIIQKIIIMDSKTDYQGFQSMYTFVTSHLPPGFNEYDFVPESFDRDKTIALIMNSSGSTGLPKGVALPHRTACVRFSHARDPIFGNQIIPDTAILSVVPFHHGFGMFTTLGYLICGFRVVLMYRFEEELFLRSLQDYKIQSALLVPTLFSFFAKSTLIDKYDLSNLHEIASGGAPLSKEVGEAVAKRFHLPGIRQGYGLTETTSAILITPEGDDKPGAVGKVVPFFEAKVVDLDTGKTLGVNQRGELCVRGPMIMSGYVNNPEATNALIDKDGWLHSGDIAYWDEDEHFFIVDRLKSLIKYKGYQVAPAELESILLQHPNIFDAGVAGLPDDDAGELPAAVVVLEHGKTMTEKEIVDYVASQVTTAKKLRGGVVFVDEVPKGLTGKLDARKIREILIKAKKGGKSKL

Assay [3] can be described thus: qHTS assay to identify small molecule agonists of the constitutive androstane receptor (CAR) signaling pathway - cell viability counter screen (AID 1224836). Note: series mostly up to about 92 µM; nearly all actives have a fitted effect of over 45% in size. In outline:
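HepG2-CYP2B6-hCAR, 2500 cells/well, 4 h pre-incubation; cpd 15 conc + PK11195 0.75 uM final; 23 h, 37 C/5% CO2; CellTiter-Fluor, fluorescence.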

The nature of assay [4]: qHTS assay to identify small molecule antagonists of the constitutive androstane receptor (CAR) signaling pathway - cell viability counter screen (AID 1224837). Note: series mostly up to about 92 µM; nearly all actives have a fitted effect of over 45% in size. In outline:
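Fluorescence from CellTiter-Fluor served as the viability signal. Human hepatoma HepG2 cells stably bearing hCAR and CYP2B6-2.2kb received compound plus CITCO (50 nM final) for 23 hr.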

Assay [5] has as its target Nuclear receptor subfamily 1 group I member 3 (Homo sapiens) (UniProt Q14994). The assay is described as follows: qHTS assay to identify small molecule antagonists of the constitutive androstane receptor (CAR) signaling pathway (AID 1224838).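 Note: HepG2 cells stably expressing hCAR with CYP2B6 luciferase reporter stimulated by CITCO; nearly all actives have a fitted effect of over 40% in size.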 In outline:
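Quantitative HTS in double-stable HepG2-CYP2B6-hCAR cells. After 4 h plating, cells get compound (15 concentrations) and CITCO at 50 nM final, incubate 24 h at 37 C, then ONE-Glo luminescence is read.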

Assay [6] has the same target. The assay is described as follows: qHTS assay to identify small molecule agonists of the constitutive androstane receptor (CAR) signaling pathway (AID 1224839).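 Note: HepG2 cells stably carrying human CAR and a CYP2B6 luciferase reporter; series mostly up to about 92 µM; nearly all actives have a fitted effect of over 15% in size.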 In outline:
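HepG2-CYP2B6-hCAR cells, 2500/well, 4 h pre-incubation; compounds 15 conc.; PK11195 0.75 uM final; 24 h, 37 C/5% CO2; ONE-Glo luciferase read.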

Assay [7] is described as follows: qHTS assay to identify small molecule antagonists of the estrogen related receptor signaling pathway with the pleiotropic PPARgamma coactivator (PGC) from Tox21 10K library - cell viability counter screen (AID 1224840; active = well fitted cell-killing curve with a large enough effect in the repeat runs, not every such curve was filed as active; note: nearly all actives have a fitted effect of over 40% in size). In outline: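 Compounds in DMSO, alongside positive and negative controls, were pinned onto PGC/ERR cells (2,000 per well). Exposure lasted 17.5 hours at 37 C, followed by a 30-minute CellTiter-Fluor incubation and fluorescence reading.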

The target in assay [8] is Thyrotropin receptor (Homo sapiens) (UniProt P16473). The assay is described as follows: qHTS assay to identify small molecule agonists of the thyroid stimulating hormone receptor (TSHR) signaling pathway (AID 1224843; calls by dose curve; note: nearly all actives have a fitted effect of over 45% in size). In outline: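 Steps: seed 800 TSHR-HEK293 cells per well; add test compound and hold 30 min at ambient temperature; dispense cAMP-d2 then anti-cAMP cryptate; incubate 1 h at ambient; measure fluorescence intensity.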
Chain of Thyrotropin receptor (Homo sapiens) (P16473 whole entry, looked up): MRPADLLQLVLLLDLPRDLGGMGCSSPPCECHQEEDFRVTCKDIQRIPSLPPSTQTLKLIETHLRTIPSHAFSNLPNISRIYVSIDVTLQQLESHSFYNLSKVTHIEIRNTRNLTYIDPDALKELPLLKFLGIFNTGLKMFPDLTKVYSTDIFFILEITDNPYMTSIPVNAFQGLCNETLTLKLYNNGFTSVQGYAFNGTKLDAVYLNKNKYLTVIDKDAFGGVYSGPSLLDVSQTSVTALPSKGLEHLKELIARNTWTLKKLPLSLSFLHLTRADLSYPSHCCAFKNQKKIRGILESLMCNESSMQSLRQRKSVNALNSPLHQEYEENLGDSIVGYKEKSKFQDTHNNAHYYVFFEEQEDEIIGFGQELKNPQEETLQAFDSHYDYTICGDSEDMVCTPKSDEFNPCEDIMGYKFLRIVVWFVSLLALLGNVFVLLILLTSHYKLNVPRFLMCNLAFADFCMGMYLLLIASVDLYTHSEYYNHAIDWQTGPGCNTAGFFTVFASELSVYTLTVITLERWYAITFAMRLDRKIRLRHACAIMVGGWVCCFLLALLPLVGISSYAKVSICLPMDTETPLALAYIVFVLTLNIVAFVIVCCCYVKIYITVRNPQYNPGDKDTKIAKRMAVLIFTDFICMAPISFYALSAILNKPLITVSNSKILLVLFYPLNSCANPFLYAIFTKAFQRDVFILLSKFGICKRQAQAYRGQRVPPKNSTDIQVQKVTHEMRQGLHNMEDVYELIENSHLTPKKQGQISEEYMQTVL

Assay [9] is described as follows: qHTS assay to identify small molecule agonists of the hypoxia (HIF-1) signaling pathway - cell viability counter screen (AID 1224844; calls by dose curve; note: nearly all actives have a fitted effect of over 50% in size). In outline:
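Luminescent ATP content (CellTiter-Glo, 30 min, room temperature) served as the viability measure in HRE-bla ME-180 cells exposed to compounds for 17 hrs in low-serum medium (0.5% dialyzed FBS).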

Assay [10] is described as follows: qHTS assay to identify small molecule agonists of H2AX (AID 1224845; active = well fitted activation curve with a large enough effect in the signal ratio in the repeat runs, not every such curve was filed as active; the % refers to the signal ratio). In outline: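 Wild-type CHO-K1 cells, plated overnight, exposed 3hr at 37C to 15 concentrations (0.76% DMSO final). Lysed, then HTRF anti-pH2AX (S139) cryptate and anti-H2AX-d2 antibodies, 24 hr room temperature; 665/620 nm emission read.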
Assay [11] can be described thus: qHTS assay to identify small molecule agonists of H2AX - cell viability counter screen (AID 1224847; calls by dose curve; note: top concentration of the series differs between compounds; nearly all actives have a fitted effect of over 30% in size). In outline:
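Cells plated first: CHO-K1, 1000 per well in 10% FBS medium, incubated overnight at 37C. Then 15-point compound titration added (final DMSO 0.76%) for 3 hr. Finally CellTiter-Glo added and luminescence read.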

The nature of assay [12]: qHTS RealTime-Glo MT Cell Viability Assay in HepG2 cells - 24 hour (AID 1224867). Note: nearly all actives have a fitted effect of over 50% in size. In outline: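 HepG2 suspension premixed with RealTime-Glo reagents is plated at 600 cells per well and left 5 h at 37 C/5% CO2. Compounds in DMSO then go in, and bioluminescence reflecting viable cell number is recorded over 40 h.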
Assay [13] is described as follows: qHTS RealTime-Glo MT Cell Viability Assay in HEK293 cells - 32 hour (AID 1224868). Note: nearly all actives have a fitted effect of over 50% in size. Note: potency is the fitted concentration of half-maximal effect. In outline:
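Reads taken at 0, 8, 16, 24, 32 and 40 h from the same wells. HEK293 cells (600/well) carried RealTime-Glo reagents from seeding, with compound added after a 5 h settle at 37 C.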

Assay [14] is described as follows: A CellTox Green Cytotoxicity Assay to monitor cytotoxicity in HEK293 cells - 0 hour (AID 1224869). Note: nearly all actives have a fitted effect of over 50% in size. In outline:
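Each value comes from one timepoint of a single continuous run in which HEK293 cells with CellTox Green were exposed to compound for up to 40 h at 37 C, dye fluorescence rising with cell death.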

Assay [15] is described as follows: qHTS RealTime-Glo MT Cell Viability Assay in HepG2 cells - 40 hour (AID 1224870). Note: nearly all actives have a fitted effect of over 50% in size. In outline: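 HepG2 cells (600/well) mixed with RealTime-Glo MT reagent, settled 5 h at 37 C/5% CO2 before compound addition. Nonlytic NanoLuc luminescence from viable-cell prosubstrate reduction read repeatedly during 40 h treatment at 37 C.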
Assay [16] in a line: qHTS assay to identify small molecule agonists of the hypoxia (HIF-1) signaling pathway (AID 1224846; active = well fitted activation curve with a large enough effect in the signal ratio in the repeat runs, not every such curve was filed as active; the % refers to the signal ratio). In outline:
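Measured by blue/green FRET after loading CCF4-AM: beta-lactamase expressed from a hypoxia response element in ME-180 cells. Test agents were delivered in DMSO and left 17 hrs; cells had been plated 5 hrs earlier in low-serum (0.5% dialyzed FBS) medium.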

Chain of Nuclear receptor subfamily 1 group I member 3 (Homo sapiens) (Q14994 whole entry, looked up): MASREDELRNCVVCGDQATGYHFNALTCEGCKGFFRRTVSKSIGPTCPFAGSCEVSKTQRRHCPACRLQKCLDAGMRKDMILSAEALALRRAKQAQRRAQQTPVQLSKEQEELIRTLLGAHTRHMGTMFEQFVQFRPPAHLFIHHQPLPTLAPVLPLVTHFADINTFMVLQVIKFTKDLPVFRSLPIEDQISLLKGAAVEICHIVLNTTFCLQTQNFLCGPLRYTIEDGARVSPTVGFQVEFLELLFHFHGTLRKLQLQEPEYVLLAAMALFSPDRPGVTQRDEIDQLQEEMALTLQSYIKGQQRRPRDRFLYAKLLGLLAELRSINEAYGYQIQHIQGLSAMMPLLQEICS

Turning to `O=C(Cc1ccccc1)OCc1ccccc1`, the Potency result in assay [1], in assay [3], in assay [4], in [5], in assay [6] and in [7] was “inactive” throughout. For the same compound, the Potency result in assay [8], in assay [9], in assay [10], in assay [11], in assay [12] and in [13] was “inactive” in each case. The Potency entry in [14] and in assay [15] was “inactive” in each case. Further, the Potency in assay [2] is 20.2 µM (active).

As to `CC(N)=S`, the Potency entry in assay [1], in [2], in [3], in assay [4], in assay [5] and in assay [6] was “inactive” in each case. For the same compound, the Potency result in assay [7], in assay [8], in [9], in [10], in assay [11] and in assay [12] was “inactive” in each case. In addition, the Potency result in assay [14] and in assay [15] was “inactive” in each case. Further, the call in assay [16] was inactive.

For the compound `CC1CN1P(=O)(N1CC1C)N1CC1C` (configuration not stated), the Potency result in [1], in [2], in assay [3], in assay [4], in [5] and in assay [6] was “inactive” throughout. Also, the Potency result in assay [7], in assay [9], in assay [10], in assay [11], in [12] and in assay [13] was “inactive” each time. The Potency entry in [15] was “inactive”. For the same compound, in assay [16], the call was inactive.

On to `CCC1(c2ccccc2)C(=O)NC(=O)NC1=O`, for which the Potency entry in [1], in [2], in assay [3], in assay [4], in [5] and in [6] was “inactive” in each case. The Potency entry in assay [7], in assay [8], in assay [9], in [10], in assay [11] and in [12] was “inactive” each time. Besides, the Potency entry in assay [14] and in assay [15] was “inactive” throughout.

For `CN1C(=S)CN=C(c2ccccc2)c2cc(Cl)ccc21`, the Potency entry in assay [1], in assay [2], in [3], in assay [4], in assay [5] and in assay [7] was “inactive” throughout. Also, the Potency entry in assay [8], in assay [9], in assay [11], in assay [12] and in assay [15] was “inactive” throughout. In [16], the outcome was inactive.

As to `O=P(O)(Oc1ccccc1)Oc1ccccc1`, the Potency entry in assay [1], in assay [2], in assay [3], in assay [4], in assay [5] and in assay [6] was “inactive” throughout. In addition, the Potency result in [7], in [8], in assay [9], in [10], in [11] and in [12] was “inactive” throughout. Moreover, the Potency result in assay [13], in [14] and in [15] was “inactive” each time.

`CC(C(O)c1ccccc1)N(C)C/C=C/c1ccccc1` (configuration not stated): the Potency entry in assay [1], in assay [2], in assay [3], in assay [4], in assay [5] and in assay [6] was “inactive” throughout. For the same compound, the Potency entry in [7], in [8], in assay [9], in assay [10], in assay [12] and in assay [14] was “inactive” each time. For the same compound, the Potency result in assay [15] is “inactive”.

As to `N#CC(Cl)(Cl)Cl`, the Potency result in assay [1], in [2], in [3], in assay [4], in assay [5] and in assay [6] was “inactive” throughout. For the same compound, the Potency result in assay [7], in assay [9], in [10], in [11], in [12] and in assay [13] was “inactive” in each case. Further, the Potency result in assay [14] and in assay [15] was “inactive” each time.

As for `CCCCc1ccc(O)cc1`, the Potency entry in assay [1], in [2], in assay [3], in assay [4], in assay [5] and in assay [6] was “inactive” each time. Besides, the Potency result in [7], in assay [8], in assay [9], in assay [10], in assay [11] and in assay [12] was “inactive” each time. Also, the Potency entry in assay [14] and in assay [15] was “inactive” each time. Also, the Potency in assay [13] was 19.5 µM (active).

On to `Cc1coc2c1CCC(C)C2` (configuration not stated), for which the Potency result in [1], in assay [2], in [3], in assay [4], in assay [5] and in assay [7] was “inactive” in each case. In addition, the Potency entry in assay [8], in [9], in [10], in assay [11], in assay [12] and in [13] was “inactive” in each case. The Potency result in assay [14] and in assay [15] was “inactive” throughout. Also, the compound was called inactive in [16].
